Reference: PubChem BioAssay (NCATS)
Values joined by “and” are separate entries in the source; they are usually repeats but may differ in a detail not shown here. Equal values may be shown once. Records with an inconclusive call do not appear. Entries that show only a call come without a potency. Active and inactive are the calls of the source. The call rests on the fitted dose curve; in most records, active means well fitted cell-killing curve with a large enough effect; inconclusive means small, poorly fitted or top-dose-only effect; inactive means no such curve, though single readings can be large or run the other way.

Assay: qHTS of pediatric cancer cell lines to identify multiple opportunities for drug repurposing: Primary screen for OHS-50 cells (AID 1347103); further: nearly all actives have a fitted effect of over 40% in size
Details: OHS-50 osteosarcoma viability, CellTiter-Glo luminescence, 48 h; series mostly up to 57.3 µM
Description: Drug repurposing or repositioning has been offered as a strategy for drug development in oncology programs. This approach has special potential for childhood cancers and other rare or orphan diseases, where the expected return on new drug development has been a disincentive to pharmaceuticals.
In this project we exploit the poly-pharmacology of drugs to discover new indications via phenotypic screening of a panel of 19 well-characterized cell lines derived from solid tumors seen in children and adolescents. The goal is to identify approved drugs with previously unrecognized anticancer properties that has the potential to reveal new mechanisms and biological processes involved in carcinogenesis or drug resistance. We employed a titration-based paradigm (quantitative high-throughput screening or qHTS), where all compounds were tested at multiple concentrations for their effect on cell viability. Concentration-response curves (CRCs) were derived directly from the primary screen, and both potency and efficacy values were used to identify compounds with robust bioactivity profiles. We screened the NIH Chemical Genomics Center (NCGC) Pharmaceutical Collection (NPC) and Mechanism Interrogation Plate (MIPE) small molecule collections of approved and investigational compounds against these cell lines; and measured metabolically active cells after 48 hours of compound treatment as a proxy for cell viability.
Assay Submitter: Nathalia J. Martinez, National Center for Advancing Translational Sciences, National Institutes of Health, Rockville, MD, USA; email: natalia.martinez@nih.gov
[1] Shen, M et al. Quantitative high-throughput phenotypic screening of pediatric cancer cell lines identifies multiple opportunities for drug repurposing. Oncotarget 2017 Dec 19;9(4):4758-4772. PMID 29435139.
The cells were obtained from University of North Carolina (UNC), Pediatric Preclinical Testing Program (PPT), and Coriell Institute (CI).
qHTS cell viability assay:
Cells were assayed in growth media at a density of 500-1,000 cells/well. Five microliters of cells were dispensed into 1,536-well, white, solid-bottom, TC-treated plates (Greiner Bio One) using a multidrop dispenser and incubated at 37 degrees C, 5% CO2, under a humidified atmosphere for 5 hours. Twenty-three nanoliters of compounds and controls (neutral control DMSO or positive control bortezomib at final concentration of 2.3 µM) were subsequently transferred by Kalypsys pintool. For primary screens, the MIPE collection was tested at 11-point dilutions (final concentrations range from 0.78 nM to 46 µM) and the NPC collection at 8-point dilutions (final concentrations range from 0.59 nM to 46 µM). Compounds tested in follow-up screens were assayed at 11-point dilutions. Cells were incubated for 48 hours, followed by addition of 3 µL of CellTiter-Glo (Promega). After a 15 min incubation at room temperature, samples were analyzed for luminescence intensity using a ViewLux High-throughput CCD imager equipped with clear filters.
Potency means the concentration at half of the fitted maximal effect.

SMILES	Potency
CCCCc1oc2ccccc2c1C(=O)c1cc(I)c(OCCN(CC)CC)c(I)c1	5.44 µM (active) and 11 µM (active)
Cc1ccc(C(=O)Nc2ccc(S(=O)(=O)O)c3cc(S(=O)(=O)O)cc(S(=O)(=O)O)c23)cc1NC(=O)c1cccc(NC(=O)Nc2cccc(C(=O)Nc3cc(C(=O)Nc4ccc(S(=O)(=O)O)c5cc(S(=O)(=O)O)cc(S(=O)(=O)O)c45)ccc3C)c2)c1	inactive
CCC1(c2ccccc2)C(=O)NCNC1=O	inactive
COc1nc(C)nc(Cl)c1NC1=NCCN1	inactive
O=C(CCCN1CCC(O)(c2ccc(Cl)cc2)CC1)c1ccc(F)cc1	inactive
O=C(Nc1ccc([N+](=O)[O-])cc1Cl)c1cc(Cl)ccc1O	1.51 µM (active) and 863 nM (active)
CC(C)Cc1ccc(C(C)C(=O)O)cc1 (stereo not given)	inactive
COc1ccc2[nH]cc(CCNC(C)=O)c2c1	inactive
COC(=O)Nc1nc2ccc(C(=O)c3cccs3)cc2[nH]1	8.6 nM (active) and 309 nM (active)
CC(C(=O)O)c1cccc(C(=O)c2ccccc2)c1 (stereo not given)	inactive
CC1(C)O[C@H]2CC(=O)OC[C@]23[C@H]2CC[C@@]4(C)[C@H](c5ccoc5)OC(=O)[C@H]5O[C@]54[C@]2(C)C(=O)C[C@@H]13	inactive
OCCN(CCO)c1nc(N2CCCCC2)c2nc(N(CCO)CCO)nc(N3CCCCC3)c2n1	21.7 µM (active)
CN(C)C(=N)N=C(N)N	inactive
Cc1ccccc1N1C(=O)c2cc(S(N)(=O)=O)c(Cl)cc2NC1C (stereo not given)	inactive
CC#C[C@]1(O)CC[C@H]2[C@@H]3CCC4=CC(=O)CCC4=C3[C@@H](c3ccc(N(C)C)cc3)C[C@@]21C	7.69 µM (active)
CC(C)(Oc1ccc(C2CC2(Cl)Cl)cc1)C(=O)O (stereo not given)	inactive
COc1ccc(CCN(C)CCCC(C#N)(c2ccc(OC)c(OC)c2)C(C)C)cc1OC (stereo not given)	inactive
CN(Cc1cnc2nc(N)nc(N)c2n1)c1ccc(C(=O)N[C@@H](CCC(=O)O)C(=O)O)cc1	0.0098 µM (active)
O=C(c1ccc(OCCN2CCCCC2)cc1)c1c(-c2ccc(O)cc2)sc2cc(O)ccc12	27.6 µM (active) and 24.3 µM (active)
CN1CCC(=C2c3ccccc3C=Cc3ccccc32)CC1	13.8 µM (active) and 19.3 µM (active)

SMILES	Potency
NC(=O)OCC(COC(N)=O)c1ccccc1	inactive
NCCCCCC(=O)O	inactive
COc1ccc(C2CNC(=O)C2)cc1OC1CCCC1 (stereo not given)	inactive
COc1ccccc1N1CCN(CC(O)COc2cccc3ccccc23)CC1 (stereo not given)	15.5 µM (active)
Cc1cc(C(C)(C)C)c(O)c(C)c1CC1=NCCN1	inactive
COc1cc2nc(N(C)CCCNC(=O)C3CCCO3)nc(N)c2cc1OC (stereo not given)	inactive
COc1ccccc1OCC(O)CN1CCN(CC(=O)Nc2c(C)cccc2C)CC1 (stereo not given)	inactive
Cn1c(=O)c2c(ncn2C)n(C)c1=O	inactive
NS(=O)(=O)c1cc2c(cc1Cl)NCNS2(=O)=O	inactive
O=C(C1CCCCC1)N1CC(=O)N2CCc3ccccc3C2C1 (stereo not given)	inactive
CC(CCc1ccc(O)cc1)NCCc1ccc(O)c(O)c1 (stereo not given)	inactive
Cc1cn([C@H]2C=C[C@@H](CO)O2)c(=O)[nH]c1=O	inactive
NC12CC3CC(CC(C3)C1)C2	inactive
CC(=O)OCC(CCn1cnc2cnc(N)nc21)COC(C)=O	inactive
CCOC(=O)c1ncn2c1CN(C)C(=O)c1cc(F)ccc1-2	inactive
Cc1cn([C@H]2C[C@H](N=[N+]=[N-])[C@@H](CO)O2)c(=O)[nH]c1=O	inactive
CN(CCOc1ccc(NS(C)(=O)=O)cc1)CCc1ccc(NS(C)(=O)=O)cc1	inactive
Nc1ccn([C@H]2CC[C@@H](CO)O2)c(=O)n1	inactive
C[C@H]1c2cccc(O)c2C(O)=C2C(=O)[C@]3(O)C(O)=C(C(N)=O)C(=O)[C@@H](N(C)C)[C@@H]3[C@@H](O)[C@@H]21	inactive
C[C@@H]1CC(=O)NN=C1c1ccc(NN=C(C#N)C#N)cc1	21.7 µM (active)
